Compound activity deposited in PubChem BioAssay by National Center for Advancing Translational Sciences (NCATS).
Only some compounds are listed: those with a hit (about 18% of all), similar ones and a draw of the others.
TDP1 inh = blocks human tyrosyl-DNA phosphodiesterase 1; Potency, µM (series often up to 130 µM), most hits filed as inhibitors; hit rate 0.28% among 350,000; AID 485290; Q9NUW8; recombinant TDP1, AlphaScreen DNA substrate cleavage; note: nearly all actives have a fitted effect of over 40% in size
Target sequence (Q9NUW8 whole entry, looked up): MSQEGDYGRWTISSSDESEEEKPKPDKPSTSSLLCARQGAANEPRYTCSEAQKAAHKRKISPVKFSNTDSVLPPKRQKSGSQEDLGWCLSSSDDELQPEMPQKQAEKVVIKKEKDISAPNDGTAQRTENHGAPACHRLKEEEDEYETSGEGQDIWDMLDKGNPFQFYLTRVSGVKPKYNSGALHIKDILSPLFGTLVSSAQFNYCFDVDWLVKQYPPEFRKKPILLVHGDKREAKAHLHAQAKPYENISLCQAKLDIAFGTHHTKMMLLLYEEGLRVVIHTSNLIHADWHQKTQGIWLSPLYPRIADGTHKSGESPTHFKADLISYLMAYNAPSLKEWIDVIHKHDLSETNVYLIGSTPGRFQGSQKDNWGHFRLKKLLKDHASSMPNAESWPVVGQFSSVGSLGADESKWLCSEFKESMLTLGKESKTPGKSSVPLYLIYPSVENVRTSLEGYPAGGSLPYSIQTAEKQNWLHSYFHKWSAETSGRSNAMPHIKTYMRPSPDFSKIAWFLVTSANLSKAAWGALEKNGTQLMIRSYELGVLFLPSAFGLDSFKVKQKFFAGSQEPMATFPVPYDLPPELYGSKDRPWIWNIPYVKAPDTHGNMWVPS
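Signal: AlphaScreen proximity between streptavidin donor and anti-FITC acceptor beads on intact substrate. Reaction: Tdp1 1 nM, substrate 15 nM final, 5 min RT after 15 min compound preincubation.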
IL1B secr inh = inflammasome signaling inhibition, IL-1 beta readout | THP-1 LPS/ATP IL-1B secretion, AlphaLISA, 16 h; active compounds read low | activity change, % at 57.5 µM | hit rate 4.7% among 360,000 | AID 743279; in the data active = activity change below about -50%; inconclusive = mostly about -30% to -49%
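THP-1 cells pretreated 1 hr with compounds (up to 57.5 uM final), then stimulated with LPS (250 ng/mL final) plus ATP (1.25 mM final); secreted IL-1B measured by AlphaLISA after 16 hr, decreased signal indicating inhibition.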
TDP1 cell CPT = growth inhibition of DT40 Tdp1-/-;hTDP1 cells with camptothecin (screen for TDP1 inhibitors) | chicken DT40 Tdp1-/-;hTDP1 cells + 20 nM CPT, ATP luminescence, 48 h | hit rate 12% among 420,000 | Potency, µM (series often up to 46.2 µM), usual class: inhibitors; note: nearly all actives have a fitted effect of over 55% in size
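Chicken DT40 Tdp1-/- cells stably complemented with human TDP1 were seeded at 400 cells/well in medium containing 20 nM camptothecin, exposed to pin-transferred compounds, and grown at 37 °C for at least 48 hr. Viability was read as ATP luminescence.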
HepG2 tox = HepG2 cytotoxicity, counter-screen for TGF-b inhibitors. HepG2 CAGA-GFP viability, ATP luminescence, 18 h. Potency, µM (top dose mostly 46.1 µM), most hits filed as cytotoxic. hit rate 0.76% among 410,000
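CellTiter-Glo luminescence gave cytotoxicity after 18 hours at 37 degrees C. The cells were HepG2 CAGA-GFP in 1% FBS DMEM, stimulated with 500 pg/mL TGF-beta after compound addition. %Activity was normalised to no-cell wells (complete cell-killing) and DMSO (no toxicity), and curves were fitted and classified.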
TGFb SMAD3 inh = TGF-b pathway inhibition | hit rate 1.2% among 410,000 | AID 588855 | Potency, µM (titrated, usually from 46.1 µM), actives largely listed as inhibitors | HepG2 CAGA-GFP TGF-b/SMAD3 reporter, GFP fluorescence, 18 h; TGF-beta stimulated, 500 pg/mL final; note: nearly all actives have a fitted effect of over 65% in size
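GFP signal (ex488/em500-530) from TGF-beta-stimulated HEPG2 CAGA-GFP cells, 500 pg/mL final, 18 h at 37 degrees C in DMEM plus 1% FBS, normalized to unstimulated and DMSO-stimulated controls.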
TDP1 cell noCPT = qHTS for Inhibitors of human tyrosyl-DNA phosphodiesterase 1 (TDP1): qHTS in cells in absence of CPT; DT40 Tdp1-/- hTDP1 cells, no CPT, ATP luminescence, 48 h; Potency, µM (top dose mostly 46.2 µM), usual class: inhibitors; hit rate 15% among 420,000; note: nearly all actives have a fitted effect of over 55% in size
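Chicken DT40 Tdp1-/- cells complemented with human TDP1, screened without camptothecin (DMSO vehicle only), 400 cells/well. Compounds pin-transferred, cells incubated at 37 °C for at least 48 hr. Growth read as ATP-dependent luminescence (CellTiter-Glo, 30 min at RT).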
Hits are given with their value; – = inactive; ? = inconclusive; · = no result shown. Unless noted, calls come from the whole dose curve; as a rule, active = well fitted curve in the direction sought with a large enough effect; inconclusive = small, poorly fitted or top-dose-only effect, or another doubt; inactive = no such curve, though single readings can be large; an effect the other way counts as inactive or inconclusive.

SMILES | TDP1 inh | IL1B secr inh | TDP1 cell CPT | HepG2 tox | TGFb SMAD3 inh | TDP1 cell noCPT
O=C(c1cccc(N2C(=O)C3CC=CCC3C2=O)c1)N1CCCc2ccccc21 (stereo not given) | – | – | ? | – | – | 1.46µM
COC(=O)N1C(=O)[C@](c2ccccc2)(C2CCCCC2)N1C(=O)OC | · | -75 | ? | – | – | –
O=C(CNC(=O)Cc1ccccc1)NCC(=O)N1CCN(C(c2ccccc2)c2ccccc2)CC1 | – | – | – | – | – | ?
CCCNC(=O)CSc1nc(COc2ccccc2)nc2ccccc12 | – | -66.6 | – | – | – | ?
Cc1ccc2c(c1)N(CC(=O)NC1CCCC1)C(=O)c1cccnc1O2 | · | – | – | – | – | –
COc1ccc(-c2csc(C(C)(O)c3ccncc3)n2)cc1OC (stereo not given) | · | – | ? | – | – | ?
O=C1ON=C(c2ccccc2[N+](=O)[O-])/C1=C/c1cccc([N+](=O)[O-])c1O | – | – | – | – | – | –
CCN1C(=O)C(CC(=O)Nc2ccc(F)cc2)N(CCCN2CCN(c3ccc(F)cc3)CC2)C1=S (stereo not given) | – | ? | 15µM | – | ? | 15µM
O=C(COC(=O)C12CC3CC(CC(Br)(C3)C1)C2)Nc1cccnc1Cl | – | – | ? | – | – | –
CCN(CC)c1ccc(NC(=O)c2c(OC)cccc2OC)c(C)c1 | – | – | – | – | – | –
Cc1ccc(S(=O)(=O)/C=C/c2ccccc2)cc1 | – | -76 | – | – | – | –
Cc1cccc(C(=O)NCC(=O)N2CCN(S(=O)(=O)c3ccc4c(c3)OCCO4)CC2)c1 | – | – | – | – | – | –
CCCN1Cc2cccc(C(=O)Nc3ccccc3F)c2C1=O | – | · | ? | – | – | ?
COc1ccc(C2CC(O)(c3ccccc3)Oc3cc(OC)cc(OC)c32)cc1 (stereo not given) | – | ? | 23.1µM | – | ? | ?
CCO[C@@H]1OC(C(=O)N2CCOCC2)=C[C@H](c2ccc(C(F)(F)F)cc2)[C@H]1CCCO | – | – | 15µM | – | – | ?
Fc1cccc(Cc2c(-c3ccccc3)nc3c4ccccc4ccn23)c1 | · | – | ? | · | · | 16.4µM
Cc1nn(S(=O)(=O)c2ccc(C(C)(C)C)cc2)c(C)c1S(=O)(=O)N1CCCCCC1 | – | · | – | – | – | –
Cc1nc2ccccc2n1CCOc1ccccc1 | · | ? | ? | – | – | ?
CCCN1CCC(NC(=S)Nc2cccc(Cl)c2Cl)CC1 | – | – | 18µM | – | – | ?
CCOc1ccc(NC(=O)CN(C)C(=O)Cc2ccc3c(c2)OCCO3)cc1OCC | · | – | – | – | – | ?
NC(c1ccccc1)c1csc(NC(=O)Nc2ccc(OC(F)(F)F)cc2)n1 (stereo not given) | · | – | 23µM | – | ? | –
CC(C)(C)OC(=O)N1CCC(N2CCN(Cc3ccccc3)C(=O)C2=O)CC1 | – | · | – | – | – | –
CCOc1ccc2c(ccc(/C=C/c3cc(C)c4cccnc4c3O)[n+]2C)c1 | · | ? | 2.6µM | – | 7.1µM | 5.2µM
CCn1c(SCC(=O)Nc2nnc(C)s2)nc2c(c1=O)SC(C)C2 (stereo not given) | – | – | – | – | – | ?
CCn1nnnc1SCC(=O)N1c2ccccc2NC(=O)CC1C (stereo not given) | – | – | – | – | – | –
SMILES | TDP1 inh | IL1B secr inh | TDP1 cell CPT | HepG2 tox | TGFb SMAD3 inh | TDP1 cell noCPT
CCOc1ccc(CSCCNC(=S)Nc2ccc(OC)cc2)cc1 | · | – | ? | – | ? | 23µM
COc1ccc(NC(=O)C2(C)CCN2Cc2csc3ccccc23)cc1OC (stereo not given) | · | – | 15µM | – | – | 15µM
O=C1CC2(CCN(C(=O)c3ccc(Br)cc3)CC2)Oc2ccccc21 | – | -51 | ? | – | – | 18µM
CCOC(=O)C1(C)CCCN1C(=O)c1snnc1C (stereo not given) | · | – | – | – | ? | –
O=C(CCc1ccccc1)NC(NC(=S)Nc1ccc(Cl)cc1)C(Cl)(Cl)Cl (stereo not given) | – | – | 8.2µM | – | – | 4.6µM
COc1ccccc1C(=O)Nc1c(C(=O)Nc2ccccc2F)oc2ccccc12 | – | · | 21µM | – | – | 26µM
Cn1nc(C(C)(C)C)c([N+](=O)[O-])c1C(=O)Nc1ccc(Br)cc1 | – | – | ? | – | – | 23µM
COc1ccc(CN(Cc2ccccn2)C(=O)CN2C(=O)C(C)Oc3ccccc32)cc1 (stereo not given) | – | – | ? | – | – | 20.6µM
CCNC(=O)N1CCN(/[N+]([O-])=N/Oc2ccc([N+](=O)[O-])cc2[N+](=O)[O-])CC1 | · | · | · | – | ? | ·
Cc1c(C(=O)NCCS(=O)(=O)N2CCN(c3ccccc3F)CC2)cccc1[N+](=O)[O-] | – | – | ? | – | – | 20.6µM
O=C1c2ccccc2N2C(=O)c3ccccc3C2N1Cc1ccco1 (stereo not given) | – | ? | 23µM | – | – | 18µM
COc1ccccc1N(CC(=O)NC1CC2CCC1C2)S(=O)(=O)c1ccc(C)cc1 (stereo not given) | – | ? | ? | – | – | ?
CC(=O)Nc1ccc(NC(=O)c2cc(-c3ccccc3)nc3ccccc23)cc1 | – | – | ? | – | – | 12µM
COCCN(Cc1cn[nH]c1-c1ccc2cc(OC)ccc2c1)C(C)C | – | – | – | – | ? | –
CCCCCN(C(=O)CCC(=O)OCc1ccc(C(C)(C)C)cc1)c1c(N)n(CCCC)c(=O)[nH]c1=O | – | – | ? | – | ? | ?
CC(=O)Nc1ccc(-c2ccnc3c2CC(C)(C(=O)Nc2cccc(C(C)=O)c2)O3)cc1 (stereo not given) | · | ? | ? | – | – | 16.4µM
CCOc1ccc(S(=O)(=O)N2c3ccccc3CC2C)cc1 (stereo not given) | – | – | 0.65µM | – | ? | 0.92µM
CCc1ccccc1NC(=O)COCc1cc(-c2ccco2)on1 | – | · | – | – | – | –
O=C(Nc1ccc(O)cc1)c1cccc(Oc2ccc([N+](=O)[O-])cc2)c1 | – | -68 | ? | – | – | 18µM
C=CCC[C@@H](Cc1ccc(F)cc1)C(=O)OCCNC(=O)[C@@H](CC=C)CC(=O)N(CCO)Cc1ccccc1 | – | -61 | 21µM | – | ? | 21µM
Cc1ccc(C(=O)Nc2ccccc2-c2ccccc2)cc1S(=O)(=O)Nc1cccc(C)c1C | – | ? | ? | – | ? | 21µM
COc1c(C)cc(C(=O)C2CCCN(C(=O)c3cc(C4CC4)[nH]n3)C2)cc1C (stereo not given) | – | – | ? | – | – | ?
CC(CCc1ccccc1)NS(=O)(=O)c1ccc(Cl)c(C(=O)O)c1 (stereo not given) | – | – | ? | – | – | –
O=C(NCC1CC1)c1ccc2nc([C@@H]3O[C@H](CO)[C@H](O)[C@H](O)[C@H]3O)[nH]c2c1 | · | – | – | – | – | –
COc1cccc(C2c3c(ncn(-c4cccc(Cl)c4)c3=N)Oc3ccc4ccccc4c32)c1 (stereo not given) | – | · | · | · | · | ·
CC(=O)NNc1nc(-c2ccccc2)c2cc(Cl)ccc2n1 | · | – | – | – | – | –
